Bioassay records from PubChem.
An excerpt weighted towards active compounds, which were near 7.3% of everything screened.
FMDV inh: High Throughput Screening for Foot and Mouth Disease Virus Antivirals | FMDV antiviral cell-based qHTS | Potency, µM (titrated, usually from 57.9 µM), for the others: top-dose activity change, negative = inhibition, hits mostly inhibitors | actives 1.2% (n = 410,000) | AID 1159524, 2015; calls by dose curve; tested in HEK293T cells; note: read-out not given here; potency is the fitted concentration of half-maximal effect; nearly all actives have a fitted effect of over 45% in size
VACV mCherry inh: qHTS for Stage-Specific Inhibitors of Vaccinia Orthopoxvirus: mCherry Reporter Primary qHTS. Potency, µM (titrated, usually from 36.5 µM), for the others: at the top dose activity change, negative = inhibition, hits mostly inhibitors. Vaccinia virus mCherry reporter infection, fluorescence. actives 0.63% (n = 310,000); calls by dose curve; tested in A549 cells; note: potency is the fitted concentration of half-maximal effect; nearly all actives have a fitted effect of over 35% in size
VACV Venus inh: qHTS for Stage-Specific Inhibitors of Vaccinia Orthopoxvirus: Venus Reporter Primary qHTS; actives 0.46% (n = 330,000); Vaccinia virus Venus reporter expression, fluorescence; Potency, µM (top dose mostly 36.5 µM), without a hit: top-dose activity change, negative = inhibition, most hits filed as inhibitors; AID 720580, 2013; calls by dose curve; tested in A549 cells; note: potency is the fitted concentration of half-maximal effect; nearly all actives have a fitted effect of over 30% in size
HCV inh: qHTS Assay for Inhibitors of Hepatitis C Virus (HCV) | Huh7.5.1 HCVcc-Cre infection, luciferase reporter, 44 h | Potency, µM (titrated, usually from 41.8 µM), for inactives: at the top dose activity change, negative = inhibition, most hits filed as inhibitors | actives 3.4% (n = 340,000) | AID 651820, 2012; active = well fitted inhibition curve with a large enough effect; inconclusive = small, poorly fitted or top-dose-only effect, or another doubt; inactive = no such curve, though single readings can be large or run the other way; note: potency is the fitted concentration of half-maximal effect
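Whole-lifecycle infectious HCVcc-Cre system; cells 1,000/well, compound then virus (~0.5 moi) added 4 h after plating, 44 h culture. Luciferase read 15 sec following 15 min substrate incubation, room temp.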
HCMV antiviral: qHTS Assay for inhibitors of the human cytomegalovirus (HCMV) | activity change, negative = inhibition, % at 57.5 µM | actives 4.5% (n = 410,000) | HFF cells, HCMV-luciferase reporter, 72 h; stronger effect = lower value | AID 1259415, 2018; in the data active = activity change below about -60%; inconclusive = no clear call, values can overlap the other calls; inactive = above about -39%
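After 16 h attachment at 37C, HFF cells received test compound and HCMV-luciferase (1 PFU/cell); reporter luminescence read 72 h later, data normalized against buffer-only and known inhibitor Salinomycin.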
* hit, by the source's call; i = inactive; ? = inconclusive; . = not tested or not shown; + = active, no number; [ ] = remark or other dose. % is set by controls: 0 for no effect and ±100 for the full control effect.

SMILES | FMDV inh | VACV mCherry inh | VACV Venus inh | HCV inh | HCMV antiviral
CC(C)NC(=O)c1csc(N2CCN(CCc3ccccc3)C2=O)n1 | . | . | . | . | 11
COC(=O)c1cc(C)[nH]c2c(C)cc3nc4ccccc4c3c12 | ? | ? | -26% | 10µM* | 31
COc1cccc(CN(C)C(=O)c2cnn(-c3nccc(-c4ccc5c(c4)OCO5)n3)c2C)c1 | 53% | -10% | -2% | . | .
O=C(Cc1ccccn1)c1ccccc1 | 26% | -4% | 1% | -16% | -9
O=c1[nH]c(-c2ccccn2)nc(C(F)(F)F)c1Br | -26% | 11µM* | -17% | -24% | 25
COc1ccccc1N1CCN(C(=O)c2ccc(Nc3nc4ccccc4n4nnnc34)cc2)CC1 | 7% | -7% | 1% | . | -10
COc1ccccc1-c1c(C)nn2c(N3CCC(C(N)=O)CC3)cc(C)nc12 | -14% | i | -20% | 2% | 10
O=C(CCC1CCCN(C(=O)c2ccc3[nH]ccc3c2)C1)N1CCN(c2ccccn2)CC1 (stereo unspecified) | ? | -2% | -18% | ? | -83*
CC1CCN(C(=O)c2scc3c2OCCO3)CC1 | 2% | -6% | 1% | 1% | -63*
O=C(Nc1ccc(NC(=S)NC(=O)c2ccco2)cc1)c1ccc(Br)cc1 | -22% | i | -10% | . | -78*
N#Cc1cn(C2OC(CO)C(O)C2O)c2ncnc(N)c12 (stereo unspecified) | 14% | ? | ? | ? | -100*
CC(C)Oc1cccc(C(=O)Nc2ccc3oc(-c4ccccc4)nc3c2)c1 | 0% | -22% | -23% | . | -33
Cc1ccccc1NC(=O)CSc1nc2c(oc3ccccc32)c(=O)n1Cc1ccco1 | 34% | -9% | -9% | . | 9
COc1ccc(-c2noc(CCC(=O)Nc3ccccc3Cl)n2)cc1OC | -26% | -8% | -10% | . | -17
Cn1cccc1C(=O)N1CCC2(CC1)CN(C(=O)Nc1cccc(C#N)c1)C2 | -20% | . | . | . | .
COc1ccc(/C=C2\Sc3ccc(C(=O)NC4CC4)cc3N(C)C2=O)cc1OC | ? | . | . | ? | -29
O=C1c2ccccc2/C(=C\c2ccc(O[C@@H]3CCCCO3)cc2)N1c1ccccc1 | . | . | . | . | -32
CCn1c(=O)c(=O)n(CC)c2cc(N3CCCCC3)c(NC(=O)c3cccc(OC)c3)cc21 | -16% | -17% | -11% | . | -2
CCOC(=O)[C@]12Cc3ccc(C)cc3[C@H]1N(C1CCCCC1)C(=O)c1cc(OC)ccc12 | 28µM* | ? | ? | . | -103*
O=C(/C=C/c1cc(Br)ccc1O)c1ccco1 | ? | ? | -12% | ? | -79*
CCn1cc(C2=NC(CC(C)C)CO2)c2ccccc21 (stereo unspecified) | 19% | -21% | ? | 10µM* | -1
O=C(OCc1ccccc1Cl)c1cc([N+](=O)[O-])ccc1N1CCOCC1 | ? | . | . | ? | 15
O=C(CSc1nnc(-c2ccc(F)cc2)o1)Nc1ccc(S(=O)(=O)N2CCCCCC2)cc1 | . | -15% | -2% | -27% | -84*
Cc1ccc2sc(N(CCCN(C)C)C(=O)c3ccco3)nc2c1C | -3% | -21% | -20% | . | -62*
C=CS(=O)(=O)N[C@@H](CSSC[C@H](NS(=O)(=O)C=C)C(=O)OC)C(=O)OC | . | . | . | . | -25
SMILES | FMDV inh | VACV mCherry inh | VACV Venus inh | HCV inh | HCMV antiviral
C=CCn1c(C)cc(C(=O)Cn2c(C(C)O)nc3ccccc32)c1C (stereo unspecified) | ? | -25% | -29% | -4% | -66*
Cc1nc2ccccc2c(=O)n1NC(=O)Cc1ccc(Br)cc1 | 0% | 1.8µM* | -9% | 13% | 19
COc1ccccc1NC(=O)c1ccc(NC(=O)c2ccco2)cc1 | 2% | 13% | -6% | -11% | ?
COC(=O)/C=c1/s/c(=C(\C#N)C(=O)NCc2ccco2)n(-c2ccccc2)c1=O | -19% | -5% | 7% | 2% | -9
CCc1ccc(Nc2n[n+](-c3ccccc3)c(-c3c(Cl)cccc3Cl)s2)cc1 | 28µM* | ? | 8.9µM* | 5.6µM* | -98*
COc1ccc(-c2nc3ccc(Br)cn3c2Cc2ccccc2)cc1OC | -3% | i | -14% | . | -65*
O=C(NCCO)c1cc2ccccc2cc1O | 6% | . | . | 10% | 8
Cc1ccc2nc(CO)[nH]c2c1 | . | 12% | -1% | . | .
CCOc1ccc(-n2c(C)c3c(C)nnc(C)c3c2C)cc1 | ? | ? | ? | . | -62*
CCOC(=O)Cc1csc(NC(=O)COc2ccc(N(C)S(=O)(=O)c3ccc(C)cc3)cc2)n1 | 18µM* | -15% | -6% | ? | 17
O=C(NCCN1CCOCC1)c1cc(-c2ccc(Cl)c(Cl)c2)on1 | -5% | -6% | -5% | 4% | -7
CCCNC(=O)N1[C@@H]2CN(C(=O)Nc3ccccc3)c3ccccc3[C@@H]2[C@@H]1CO | . | . | . | . | -23
O=C(NCc1ccco1)C(c1cccs1)N(Cc1ccccc1)C(=O)Cn1nnc2ccccc21 (stereo unspecified) | -2% | . | -22% | -14% | -62*
CCCN(CCC)c1cc(C)nc2nc(-c3ccc(Cl)cc3)nn12 | -13% | -11% | 2% | . | 6
CC(C)[C@H](NC(=O)c1ccc(Cl)c(Cl)c1)C(=O)N1CCC[C@H]1C(=O)NCCc1ccccc1Cl | . | . | . | . | 22
CCC(C)NC(=O)c1ccccc1NC(=O)CN1C(=O)c2cccc3cccc1c23 (stereo unspecified) | 11% | 24% | 17% | . | -5
CCOC(=O)c1ccc(NC(=O)c2oc3c(c2C)-c2nn(Cc4ccccc4Cl)cc2CC3)cc1 | ? | -11% | -17% | . | 70
Cc1cc(C)n(-c2nc(C)c(C)c(=O)n2CC(=O)Nc2cccc([N+](=O)[O-])c2)n1 | -18% | -4%[7.34 µM] | -13%[7.34 µM] | . | -4
CC(C)(CCl)C(=O)Nc1ccc(C(F)(F)F)cc1 | 6% | -14% | -13% | 5% | -76*
Cc1nc(SCC(=O)N2c3ccccc3NC(=O)CC2C)c2c(C)c(C)sc2n1 (stereo unspecified) | -10% | -12% | -20% | -20% | -27
COc1ccc2c(c1)c1c(c(=O)n(CCc3ccccc3)c(=O)n1Cc1cccc(F)c1)n2C | -17% | -21% | -17% | . | 38
CCOc1ccccc1CN1CCCC(c2nc(C)ncc2-c2ccc(F)cc2)C1 (stereo unspecified) | -10% | -20% | -6% | . | .
Cc1ccccc1-c1ccc2ncnc(-n3ccnc3)c2c1 | 40µM* | . | . | . | .
COc1ccc(CCNC(=O)CN2C(=O)COc3ccc(S(=O)(=O)N4CCOCC4)cc32)cc1OC | 24% | -12% | -9% | 5% | -11
Cc1c(OCC(=O)NCCCN2CCCC2=O)ccc2c3c(c(=O)oc12)CCCC3 | -23% | . | . | 7% | +
CCCCCOCC1CC(C/C(C)=N/NC(N)=S)C(=O)O1 (stereo unspecified) | -10% | 22µM* | ? | ? | 0
